AHR act: activators of human aryl hydrocarbon receptor; AHR-responsive luciferase reporter cells, luminescence; activation, % at 5 µM; actives 2.5% (n = 320,000); AID 2796; in the data active = activation above about 47%;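 also: 0% = vehicle wells and 100% = reference agonist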
Target sequence (P35869 whole entry, looked up): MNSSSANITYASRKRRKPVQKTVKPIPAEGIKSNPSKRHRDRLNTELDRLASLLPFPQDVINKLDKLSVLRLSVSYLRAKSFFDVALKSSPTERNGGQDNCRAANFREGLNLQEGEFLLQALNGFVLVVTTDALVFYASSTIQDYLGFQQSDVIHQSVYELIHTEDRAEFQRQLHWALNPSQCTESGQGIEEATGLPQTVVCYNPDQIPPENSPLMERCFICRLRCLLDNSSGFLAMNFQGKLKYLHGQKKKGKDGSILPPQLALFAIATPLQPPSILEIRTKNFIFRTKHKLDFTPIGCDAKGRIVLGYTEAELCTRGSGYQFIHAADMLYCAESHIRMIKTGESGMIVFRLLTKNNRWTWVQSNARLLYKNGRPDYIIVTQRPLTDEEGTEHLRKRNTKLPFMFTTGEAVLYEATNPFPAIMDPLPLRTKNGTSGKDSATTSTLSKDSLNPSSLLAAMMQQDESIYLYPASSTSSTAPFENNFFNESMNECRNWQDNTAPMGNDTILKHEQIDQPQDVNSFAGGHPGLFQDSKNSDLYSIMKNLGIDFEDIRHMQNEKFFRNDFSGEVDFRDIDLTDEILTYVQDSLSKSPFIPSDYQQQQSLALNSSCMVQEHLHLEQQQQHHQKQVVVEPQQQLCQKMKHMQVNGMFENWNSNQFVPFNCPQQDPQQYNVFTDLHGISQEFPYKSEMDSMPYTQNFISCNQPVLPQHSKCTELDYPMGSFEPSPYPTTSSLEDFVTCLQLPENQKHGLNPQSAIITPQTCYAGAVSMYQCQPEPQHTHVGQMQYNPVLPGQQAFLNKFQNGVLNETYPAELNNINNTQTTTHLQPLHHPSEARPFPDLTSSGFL
ssDAF12 agonist: activates DAF-12 receptor from parasite S. stercoralis; actives 1% (n = 370,000); AID 652126; HEK293 ssDAF-12/GRIP1 lit1-tk-luc reporter, luminescence; % of 3 µM dafachronic acid response; activation, % at 6.8 µM;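 active = activation above the mean over all tested compounds plus 3 SD, cut at about 0.9% in these data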;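 also: 0% = DMSO-only wells and 100% = 3 µM delta7-dafachronic acid wells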
DAX1 inh-1: inhibits human nuclear receptor DAX1 | P51843 | HEK293 Gal4-DAX1 luciferase reporter, luminescence | inhibition, % at 6.75 µM | actives 0.99% (n = 340,000);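 active = inhibition above the mean over all tested compounds plus 3 SD, cut at about 4.2% in these data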;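 also: 0% = DAX1-transfected cells with DMSO and 100% = empty-vector control cells with DMSO; inhibition shows as a rise in luminescence from relieved DAX1 repression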
DAX1 inh-2: inhibitors of DAX1 repression of SF-1 activated StAR promoter; HEK293T StAR-luciferase reporter, SF-1/DAX-1 repression relief; inhibition, % at 6.8 µM; actives 1.1% (n = 370,000);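 active = inhibition above the mean over all tested compounds plus 3 SD, cut at about 3.6% in these data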;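 also: 0% = DAX-1 cells with DMSO and 100% = cells lacking DAX-1 with DMSO; higher inhibition means more luminescence from relief of DAX-1 repression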
hcDAF12 agonist: activates DAF-12 receptor from parasite H. contortus; HEK293 hcDAF-12 lit1-tk-luc reporter, luminescence; 0% DMSO, 100% Δ7-dafachronic acid; activation, % at 6.8 µM; actives 1.4% (n = 370,000); AID 652067;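 active = activation above the mean of all tested compounds plus 3 SD, cut at about 5.5% in these data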;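 also: 100% = response to 3 µM Δ7-dafachronic acid high control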
hgDAF-12 ag: agonists of H. glycines DAF-12 nuclear receptor; HEK293 GAL4-hgDAF12 UAS-luciferase reporter, agonist luminescence; normalized to butyrate control; activation, % at 6.8 µM; actives 1.8% (n = 370,000);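 active = activation above a cutoff set at the mean of all screened compounds plus 3 SD, cut at about 10% in these data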;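 also: 0% = DMSO wells and 100% = sodium butyrate wells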
LXRb hcDAF ctr: counter-screen for hcDAF-12 agonists: agonists of human LXR-beta | HEK293 Gal4-LXR tk-luc reporter, luminescence, 24 h; normalized: DMSO 0%, positive control 100% | 3,400 tested, under 10 active | shares compounds with hcDAF12 agonist | activation, % at 6.8 µM;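 active = mean percent activation of the reporter above a cutoff set as the average over tested compounds plus their standard deviation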
hcDAF12 ag: confirmation of H. contortus DAF-12 agonists | actives 61% (n = 3,400) | HEK293 hcDAF-12 lit1-tk-luc reporter, luminescence; % of Δ7-dafachronic acid response | shares compounds with hcDAF12 agonist | activation, % at 6.8 µM;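 active = mean activation across triplicate tests above the threshold derived from the earlier primary screen, cut at about 5.5% in these data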;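 also: 0% = DMSO only wells and 100% = 3 µM Δ7-dafachronic acid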
hgDAF12 conf: confirmation of H. glycines DAF-12 agonists. shares compounds with hgDAF-12 ag. HEK293 GAL4-hgDAF12 luciferase reporter, agonist mode; percent of butyrate response. activation, % at 6.8 µM. actives 80% (n = 3,300). AID 743050;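 active = mean activation over triplicate wells above the hit cutoff derived from the earlier primary screen, cut at about 11% in these data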;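 also: 0% = DMSO low control and 100% = 2 mM sodium butyrate high control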
LXRb DAF12 ctr: counter-screen for DAF-12 agonists: agonists of human LXR-beta | shares compounds with hgDAF-12 ag | HEK293 Gal4-LXR luciferase reporter, 24 h | activation, % at 6.8 µM | 3,300 tested, under 10 active | AID 743051;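 active = mean activation of the triplicate above a set limit carried over from the primary screen, none filed active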
Active calls of the source: *. Only some compounds are listed: those with a hit (about 5.7% of all), similar ones and a draw of the others.

`CCOC(=O)c1c(N)sc(C(=O)Nc2ccccc2)c1C` gave AHR act 5.5, ssDAF12 agonist 0.4, DAX1 inh-1 -1.2, DAX1 inh-2 3.3, hcDAF12 agonist 10.2*, hgDAF-12 ag 28.1*, LXRb hcDAF ctr 1.6, hcDAF12 ag 8.9*, hgDAF12 conf 21.6* and LXRb DAF12 ctr 1.2.
Screening CC(=O)Nc1ccc(-c2cn3cc(C)ccc3n2)cc1 returned AHR act -5.4, ssDAF12 agonist -0.1, DAX1 inh-1 -0.8, DAX1 inh-2 3.6*, hcDAF12 agonist 10.6*, hgDAF-12 ag 18.5*, LXRb hcDAF ctr 1.4, hcDAF12 ag 7.4*, hgDAF12 conf 11.4* and LXRb DAF12 ctr 0.5.
Screening CC(=O)N1CCN(c2ccc(Oc3ccc([N+](=O)[O-])c(C(F)(F)F)c3)cc2)CC1 returned AHR act -3.3 and DAX1 inh-1 -3.8.
Screening O=C(COC(=O)c1cccc(S(=O)(=O)N2CCc3ccccc32)c1)Nc1ncc(C(F)(F)F)cc1Cl returned AHR act 2.5, ssDAF12 agonist -0.8, DAX1 inh-1 -0.7, DAX1 inh-2 0.2, hcDAF12 agonist -1.1 and hgDAF-12 ag 0.7.
For C=CCNC(=S)NNC(=O)CSc1nc2ccccc2s1 the results were AHR act 31.9, ssDAF12 agonist 0.2, DAX1 inh-1 -0.2, DAX1 inh-2 1.0, hcDAF12 agonist 4.6 and hgDAF-12 ag 1.2.
`Cc1ccc(NC(=O)C(=O)c2c[nH]c3ccccc23)cc1` gave ssDAF12 agonist 0.8, DAX1 inh-1 3.5, DAX1 inh-2 1.9, hcDAF12 agonist 7.2*, hgDAF-12 ag 20.4*, LXRb hcDAF ctr 1.7, hcDAF12 ag 4.6, hgDAF12 conf 21.6* and LXRb DAF12 ctr 0.9.
Screening Cn1c(=O)c2c(nc(-n3ccnc3)n2Cc2ccccc2)n(C)c1=O returned AHR act 3.0, ssDAF12 agonist -1.4, DAX1 inh-1 0.4, DAX1 inh-2 0.8, hcDAF12 agonist -1.2 and hgDAF-12 ag -0.7.
`COc1cc(C(=O)Nc2nnc(C(F)(F)F)s2)c([N+](=O)[O-])cc1OC` gave AHR act 1.0, ssDAF12 agonist -1.2, DAX1 inh-1 0.5, DAX1 inh-2 -0.3, hcDAF12 agonist -0.8 and hgDAF-12 ag -2.3.
`CC(Sc1nnc(C2CC2)n1C1CC1)C(=O)NC1(C#N)CCCCC1` (configuration not stated) gave AHR act 0.7, ssDAF12 agonist -1.3, DAX1 inh-1 -0.3, DAX1 inh-2 0.4, hcDAF12 agonist -0.8 and hgDAF-12 ag -0.8.
For COc1ccc(CCNC(=O)CN(C)S(=O)(=O)c2cccc3nsnc23)cc1OC the results were AHR act -6.2, ssDAF12 agonist -1.0, DAX1 inh-1 -0.4, DAX1 inh-2 -0.5, hcDAF12 agonist -1.0 and hgDAF-12 ag -1.9.
Screening Fc1ccc(Nc2nc(-c3cccnc3)cs2)cc1 returned AHR act 39.2, ssDAF12 agonist 1.1*, DAX1 inh-1 8.0*, DAX1 inh-2 1.3, hcDAF12 agonist 10.5*, hgDAF-12 ag 16.9*, LXRb hcDAF ctr 1.1, hcDAF12 ag 10.4*, hgDAF12 conf 20.4* and LXRb DAF12 ctr 0.8.
Screening Cc1occc1C(=O)Nc1ccc2ccccc2c1 returned AHR act 15.3, ssDAF12 agonist 1.4*, DAX1 inh-1 4.4*, DAX1 inh-2 2.3, hcDAF12 agonist 11.2*, hgDAF-12 ag 14.3*, LXRb hcDAF ctr 1.1, hcDAF12 ag 5.5, hgDAF12 conf 15.7* and LXRb DAF12 ctr 1.0.

Screening results: PubChem BioAssay, The Scripps Research Institute Molecular Screening Center
